The whole screen tested about 31,000 sequences, of which about 1,400 (4.5%) were called active. The entries come from a sample that favours actives as a whole. A number with no mark means an inactive call.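 The calls were made as follows: active = median seed-adjusted z-score above 1 or below -1; inactive = the rest.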

The assay in a line: Novel Modifiers of Survival Motor Neuron (SMN) Protein: Gene Identification via Genome-wide siRNA Screen.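 Also: luminescence tracks full-length SMN protein made from the SMN2 reporter.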 As to conditions: HEK293T SMN2-luciferase reporter, siRNA knockdown, 72 h; actives lie on both sides. The gist of the method: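 siRNA screen, 10418 genes ×3 siRNAs; 1 pmol/well, lipid reverse transfection into HEK293T SMN2-luc reporter line. 72 h, 37 °C, 5% CO2; ONE-Glo readout. Data: neg-ctrl normalized, log10, MAD; hit = MAD >1.0 or < -1.0.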
Background: Reporter assays use an easily measured gene product as a stand-in for the process of interest.
For GGUUGGUCUCCUCUUCAUATT against PSMD10, the median seed-adjusted z-score is 0.265.
Regarding GAAUGGUGUGGAUCUCCUATT against ARPC5, the median seed-adjusted z-score is -0.479.
As for CGGGAACACGUUUCAGGGATT against GPR157, the figure is 0.152; as for CAGAGGAGCUACAAAAGUATT against MX1, -1.49 (active).
On to GGAACAAACCCUUAGCUAATT against SLITRK1, for which the median seed-adjusted z-score is 0.215.
As to GUCUACCCAUGGACCCAGATT against HBG1, the median seed-adjusted z-score is -0.716.
With CAAGCGAAUUAACUAUCUATT against GJB3, the median seed-adjusted z-score is -0.198.
Turning to GACAAAAAGUCCAACCCUATT against CYB5R3, the median seed-adjusted z-score is -0.901.
Under GCAGAAAGGUGUAACAUAATT against DDI2 stands 1.27 (active); under GCUUUAGAAUACAUACCAATT against IFIT2, -0.0205; under GGAUAUCGCACUUCACUCATT against ELL, -0.497.
Turning to CACCCACACCGGAUUGAAATT against BAG5, the median seed-adjusted z-score was -0.0153.
Under CGGUGUGAAGAUGAUCUAATT against DNAJC24 stands -0.0166; under GCCUCACCUCAAUUGCAAATT against ANP32D, -0.714.
With CCACAAAGACCGUCGCUUUTT against RHOBTB2, the median seed-adjusted z-score is -0.139.
Turning to GUGUAAGGAUCAAAAAGAATT against ZNF682, the median seed-adjusted z-score is -0.155.
GGCAUAUGGUUAUCGAGGATT against EML4: the median seed-adjusted z-score is 0.958.
Take GCAACUACGUGACUCGCUATT against SMUG1: the median seed-adjusted z-score was -1.38 (active).
With GAUGCUAUGGAAUACCAUATT against METTL4, the median seed-adjusted z-score was 0.244.
Consider GAACUUAGACCAACUUUAATT against COX5A, for which the median seed-adjusted z-score was -0.348.
Turning to GGACUAAACUACCUCCAAATT against KCNE3, the median seed-adjusted z-score was -1.33 (active).
As for GACCCGCGAUUAAACCUCATT against CHST1, the median seed-adjusted z-score is 0.181.
On to CUGUGAAGAUAGAAGGAUATT against CAPZA1, for which the median seed-adjusted z-score is -0.0237.
In the case of CGUGCACAGAUAUUACGCATT against FIGNL1, the median seed-adjusted z-score was -0.408.
GCUUUGAUGUGAUUCACCUTT against PRKAG3: the median seed-adjusted z-score was -1.03 (active).
As for GUAUCAAUCUUUGCGGAUATT against KL, the median seed-adjusted z-score is -0.267.
For the sequence GGAUUAUGAGUACCGAGAATT against MAP3K14, the median seed-adjusted z-score is -0.0609.
In the case of CAGUGUCCAUGUACCUCUUTT against SLC37A4, the median seed-adjusted z-score is -0.00202.
On to GCACCUCUACAGGAACUUUTT against TSC2, for which the median seed-adjusted z-score is 1.11 (active).
Turning to GGCCGAGUGUACUACUUCATT against PIN1, the median seed-adjusted z-score was 0.156.
With GGACCGUCUACUCAUCCAATT against IL8RB, the median seed-adjusted z-score is -0.387.
As to CAACGGGACUAUUAUGAUATT against HNRNPC, the median seed-adjusted z-score is -2.15 (active).
Consider UCAAUGCCUCCUUAAUUUUTT against ZNF321, for which the median seed-adjusted z-score was -0.642.
Take GGAUAAUACAGUUCGAUUATT against TAF5: the median seed-adjusted z-score is -0.192.
As for CUAGCAACAUGGACAUAUUTT against STS, the figure is -0.392.
In the case of UGAUAUCGGCUACGUCAAATT against NAGK, the median seed-adjusted z-score is 0.446.
Consider GCACAGGACAGACAGGCUATT against SRC, for which the median seed-adjusted z-score is -0.0246.
As for CGAACACCGGUGAGGUAUATT against SNRPD3, the median seed-adjusted z-score was -2.69 (active).
Turning to AGAUAGAAGGGACACCAUUTT against NDUFB3, the median seed-adjusted z-score is -0.00982.
Consider CUCCUAUAAGAAAUCAAUATT against FLVCR1, for which the median seed-adjusted z-score is 0.197.
Consider GACUAUUCCUGAUCCUUAUTT against AGBL2, for which the median seed-adjusted z-score was -0.796.
In the case of GGACGGAAGAUUUUCGUAUTT against SR140, the median seed-adjusted z-score is 1.16 (active).
On to GCCGUUUAAUACCCGAUGATT against RNF125, for which the median seed-adjusted z-score was 0.204.
In the case of GGUGGUCCAUGAAAAAGCATT against SOD1, the median seed-adjusted z-score was -0.8.
Under CGGAGUCUGCGCUUCGUUATT against ACP2 stands -0.00569; under GGAUGUUUUCCGGUUCAUATT against LOC4951, 0.0691; under GGAUGGUGGCGUCCAAGAUTT against PSMB10, 0.00939.
On to GGAUAGAAUAUGUAACGGUTT against SUPT6H, for which the median seed-adjusted z-score was -2.54 (active).
GGAGGUGACCUUCCAGGAATT against RAB17: the median seed-adjusted z-score is 0.473.
As for CCAGUGUACUCAGUCUAUUTT against STAM2, the median seed-adjusted z-score was -0.24.
Under GGAACACGCAUGUCUGGAATT against NOS1 stands 0.0195; under GGUCUAGCCUUACACCUCATT against RAB3GAP2, 0.0583.
For GCUGCGUCUCCCUUCCAAATT against GP1BB, the median seed-adjusted z-score is -0.711.
On to GGUAUACAAGGAAAGGUUATT against EIF4E, for which the median seed-adjusted z-score is -0.404.
As for GACCCGUACUUCAUGAAGATT against SF3A2, the median seed-adjusted z-score was -1.7 (active).
CGGACCCGCUGAGACAUUATT against HOXB6: the median seed-adjusted z-score was -0.168.
Under GCCCAGUUGCUUAACGAAUTT against ACVR2A stands -0.22; under CGGUCAUGCUGAUCACCUUTT against GPR119, -0.382.
On to GGGAUAAGCUGAUAAAGGATT against NDUFS5, for which the median seed-adjusted z-score is -1.35 (active).
On to GGUUGACAGUGUGCCUAAATT against NRIP1, for which the median seed-adjusted z-score was 0.789.
Regarding CCAUCCCAAAUUUACAACATT against SARS2, the median seed-adjusted z-score is 0.524.
As for CCGUCUAUAUGGAGUCUUUTT against ROR1, the median seed-adjusted z-score was -0.0044.
For the sequence GGAGGAUGACAAGAUCUAUTT against RNF113A, the median seed-adjusted z-score is -0.128.
With GCCUCAUCGUUCUGCAGAATT against ZNF628, the median seed-adjusted z-score was -0.121.
As for GUACUUACCUUGUGAGGCATT against VAV3, the median seed-adjusted z-score is 0.
On to GGAAGUUGUUCAACGAGAUTT against MLPH, for which the median seed-adjusted z-score is -1.2 (active).
On to GGAUUCUAAGUACAGAGAATT against ZNF323, for which the median seed-adjusted z-score was -0.319.
Regarding GAUUAAUCCUUCAAUGAUUTT against TAF9B, the median seed-adjusted z-score was -0.0247.
As to GCAUAUGGUUCUGAAGAUATT against GTF2E1, the median seed-adjusted z-score is 1.76 (active).
As to GAACUUUUGGGACCAAAUATT against NME5, the median seed-adjusted z-score was 0.393.
On to GCUUUGCAGUGAAUAUCGATT against SPINK5, for which the median seed-adjusted z-score was 0.26.
Under GGACGUGGACCAUUACUGUTT against LITAF stands 0.0771.
Turning to GCAUCAGCUCACAACAAAATT against SF3B4, the median seed-adjusted z-score is -2.56 (active).
Consider AUACAGAUCUAAUAGAGUUTT against NAT1, for which the median seed-adjusted z-score is -0.0665.
Turning to GGUGCAAUCAGAUAACAUATT against PPAPDC1A, the median seed-adjusted z-score was 0.634.
Under GUGGGUAACUGGAACAAAATT against MFGE8 stands 0.0367; under GGUGGGUGGUAAGAGGGAATT against AQP2, -0.433.
Turning to UCCAGCAAGUGGCCAAGAATT against DUPD1, the median seed-adjusted z-score is -0.406.
With AUAACUACCUGAUCAAGAATT against YWHAG, the median seed-adjusted z-score is 1.98 (active).
For GAUAGUGACAGGUUAAUGATT against TIGD6, the median seed-adjusted z-score was -0.443.
For the sequence CCUCCGGAACAAGAACUAATT against ZNF397, the median seed-adjusted z-score was -0.107.
As for GAUAUAAAGUCAUGAAGAATT against USP30, the figure is -0.646.
For GGGUCAUCAGUAGCAUUGATT against YWHAG, the median seed-adjusted z-score is 1.98 (active).
As for GAUCCAAAGUAACUAAACATT against HMGN3, the figure is -0.182; as for GAAAUCAGCCUAUGGUUUATT against NME2, -0.0728; as for GGCUCGAGAUUUAUACGAUTT against HECTD1, -0.0588.
Under CGACAAGUUGAAGACCAUATT against CRMP1 stands -0.354; under CCAUGCUGGAGAUCAAGAATT against PRKAG3, -1.03 (active); under GAAUAGACCUGAAGACAAATT against CFLAR, -0.413.
Consider GCGUCAUGAUGUUCACCUATT against ITGB5, for which the median seed-adjusted z-score was -0.00882.
As for GCCUAUUCAGAACACCAAUTT against TBP, the median seed-adjusted z-score is -1.25 (active).
As to GACAGAUGACUGAUCCUAATT against PSMD13, the median seed-adjusted z-score was 0.58.
Take CGUGGGUAAUGAUGCGGAATT against TOM1: the median seed-adjusted z-score is 0.774.
As to CUCAAGAACUGUCAAGUAATT against GSK3B, the median seed-adjusted z-score is -0.952.
Turning to CCUCUCUAGUAAUGCAAGATT against NAT12, the median seed-adjusted z-score is -0.0807.
As for CCACUGGGCUAAUUCUACATT against ALPPL2, the median seed-adjusted z-score is 0.331.
In the case of GAACUGAUAUCUGAAGAGATT against MLPH, the median seed-adjusted z-score is -1.2 (active).
As for UGACGUGCACAGGAAGAAATT against OXCT2, the figure is -0.449; as for GCAUGACCAUAAGAUCCUATT against NUAK2, -0.0601.
On to CGAGAAAUCCCACAAGCGATT against NOVA2, for which the median seed-adjusted z-score is 0.
In the case of CCACUGCAACUGUAAUUCUTT against PROCA1, the median seed-adjusted z-score is -0.502.
On to GUGUAGACAUAGUCUAAAATT against ZNF532, for which the median seed-adjusted z-score was -0.0289.
In the case of GCUCAGCAUUGUCUGCAAATT against RNASE6, the median seed-adjusted z-score is 0.832.
Regarding GCUUCAGAGUCAACGGACATT against MICB, the median seed-adjusted z-score was 0.162.
Turning to CUGCUAAACUUGAACCGAATT against TM9SF2, the median seed-adjusted z-score is 1.09 (active).
Turning to CCUUAAUCCUUUGUUAACATT against KPNA6, the median seed-adjusted z-score is -1.54 (active).
For the sequence GCAGUAGAAGUAUCCGGGATT against THSD4, the median seed-adjusted z-score is 0.0657.
Turning to GGAAUUUCGGCACUCAGAATT against CHIT1, the median seed-adjusted z-score is -0.578.

These data come from PubChem BioAssay AID1347426 (Functional Genomics Laboratory (NCATS/FGL), 2020).
